Source: PubChem BioAssay AID686979 (National Center for Advancing Translational Sciences (NCATS), 2013)
Hit rate of the full screen: of about 420,000 compounds, about 50,000 (12%) were called active. Another 26% or so got no clear call; they are omitted. The full list was thinned out, with actives kept by preference. A number with no mark means an inactive call. Calls follow the shape of the dose curve; as a rule, active = well fitted inhibition curve with a large enough effect; inconclusive = small, poorly fitted or top-dose-only effect; inactive = flat fitted curve, though single readings scatter.

assay: qHTS for Inhibitors of human tyrosyl-DNA phosphodiesterase 1 (TDP1): qHTS in cells in presence of CPT; conditions: chicken DT40 Tdp1-/-;hTDP1 cells + 20 nM CPT, ATP luminescence, 48 h; series mostly up to 46.2 µM; activity change, negative = growth inhibition: at the top concentration; also: nearly all actives have a fitted effect of over 55% in size
In short: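 Chicken DT40 Tdp1-/- cells stably complemented with human TDP1 were seeded at 400 cells/well in medium containing 20 nM camptothecin, exposed to pin-transferred compounds, and grown at 37 °C for at least 48 hr. Viability was read as ATP luminescence.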
% is scaled to controls: 0 for no effect and ±100 for the full control effect; potency is read from the fitted curve at half-maximal effect.

| SMILES | activity change, negative = growth inhibition | Potency |
| --- | --- | --- |
| O=C(Nc1ccc(Cl)cc1)c1cnn2c1NC(=C1CC1)C=C2C(F)F | 3.58% | – |
| O=C(Cc1cc(=O)[nH][nH]1)N/N=C/c1ccccc1[N+](=O)[O-] | -0.646% | – |
| S=C(NCC1CCCO1)N1CCN(c2ccc(Cl)c(Cl)c2)CC1 (stereo unspecified) | – | 20.6 µM (active) |
| CCN(CC)CCCNC(=O)CCn1nc(-c2ccc(Cl)cc2)ccc1=O | 22.6% | – |
| CCC1CCCCN1S(=O)(=O)c1ccc(NC(=O)c2cc(=O)c3ccccc3o2)cc1 (stereo unspecified) | – | 3.26 µM (active) |
| CC(=O)Nc1ccc(/C=N/Nc2ccc(C(=O)c3c(C)cc4ccccn34)cc2[N+](=O)[O-])cc1 | – | 18.4 µM (active) |
| COc1cccc(-c2ccc(C#N)c(SCC(=O)NCCc3ccc(Cl)cc3)n2)c1 | -4.8% | – |
| CN(c1ccccc1)S(=O)(=O)c1ccc(C(=O)N2CCN(c3ccccc3Cl)CC2)cc1 | – | 23.1 µM (active) |
| O=S(=O)(NC1CC2CCC1C2)c1ccc(Cl)cc1 (stereo unspecified) | -19.1% | – |
| Cc1ccc(-c2nn(-c3ccccc3)cc2C(=O)NC2CCC(O)CC2)cc1 (stereo unspecified) | -21.6% | – |
| COc1ccc(NC(=O)CSCc2ccc([N+](=O)[O-])cc2)cc1OC | -9.99% | – |
| O=CN1CCN(C(=O)c2ccc(Br)o2)CC1 | -0.819% | – |
| O=C(NCCc1nnc2ccc(SCC(=O)N3CCOCC3)nn12)c1ccccc1 | 19.8% | – |
| CCN(CC)CCN(C)C(c1ccnc2ccccc12)c1nnnn1-c1ccc2c(c1)OCCO2 (stereo unspecified) | -31.6% | – |
| COc1ccc(C(=NN)c2ccc(OC)cc2)cc1 | 4.73% | – |
| Cc1nn(-c2ccccc2)c2c1C(c1cccc([N+](=O)[O-])c1)N(c1ccccc1)C(=O)N2 (stereo unspecified) | -27% | – |
| Cc1ccccc1OCC(=O)Nc1ccc2c(c1)ncn2C | 5.53% | – |
| Cc1cnc(CNc2ncncc2-c2ccccc2Cl)cn1 | -18.5% | – |
| CCN=c1sc(C(=O)Nc2ccccc2)c(C)n1CC | 2.49% | – |
| CCOC(=O)CSc1nc2ccc(C)cc2[nH]1 | -1.71% | – |
| CCc1nc2cc(C(=O)NCC3CCS(=O)(=O)C3)cc(NC(=O)c3ccccc3OC)c2n1C (stereo unspecified) | 6.63% [at 9.04 µM] | – |
| COc1cc(OC)c(NC(=O)c2cnc(N3CCCC3)nc2C)cc1Cl | -13.5% | – |
| C=CCn1c(=O)n(C)c2c(=O)n(C)c(=O)n(C)c21 | 22.4% | – |
| COc1ccc(C2CC(c3cccs3)Nc3nnnn32)cc1 (stereo unspecified) | 18.1% | – |
| CCOc1ccc(CCN2C(=O)c3cccnc3C2=O)cc1OCC | 1.97% | – |
| COC(=O)c1ccc2nc(-c3ccc(Cl)cc3)c(Cc3cccc(F)c3)n2c1 | – | 20.6 µM (active) |

| SMILES | activity change, negative = growth inhibition | Potency |
| --- | --- | --- |
| Cc1ccc(NC(=O)Cn2cnc3c(OCc4ccccc4)ncnc32)cc1C | -10.5% | – |
| O=C(NC(=S)Nc1ccc(Br)cc1F)C1CCCCC1 | -24.6% | – |
| CCOc1ccc(CCNC(=O)CSc2cc(=O)n(C)c3ccc(Cl)cc23)cc1OCC | – | 18.4 µM (active) |
| CCCCOC(=O)CNc1nnc(SCC(=O)OCC)[nH]c1=O | – | 10.3 µM (active) |
| Cc1ccc2nc(/C(C#N)=C\c3ccc(OC(=O)c4cccs4)cc3)[nH]c2c1 | – | 14.6 µM (active) |
| O=C(Nc1cccnc1)c1cc(Cl)ccc1Cl | -4.97% | – |
| CCOCCOC(=O)C1=C(C)NC(=O)NC1c1ccc2c(c1)OCO2 (stereo unspecified) | -6.39% | – |
| Brc1ccccc1/C=N/Nc1nc2ccccc2o1 | -26.5% | – |
| CC1=C(N2CCN(c3ncccn3)CC2)CCC1=O | -1.99% | – |
| CCOC(=O)c1c(NC(=O)c2ccc(S(=O)(=O)N3CCCC(C)C3)cc2)sc2c1CCN(C(C)C)C2 (stereo unspecified) | – | 8.2 µM (active) |
| COc1ccc(/C=N/Nc2nc(-c3ccc(C)cc3)c(C#N)c(=O)[nH]2)cc1 | -1.12% | – |
| CC(NS(=O)(=O)c1ccc(Cl)cc1)C(=O)Nc1ccc2c(c1)OCCO2 (stereo unspecified) | 0.47% | – |
| COCCNc1ccnc(-c2cccc(NS(C)(=O)=O)c2)n1 | -0.332% | – |
| CCc1nc2c(OCC(N)=O)cccn2c1N(C)C(=O)c1ccc(OC)cc1 | -52.9% | – |
| Cc1ccccc1-c1cc(C(=O)NCC2CC2)n(CC2CC(c3cccnc3)=NO2)n1 (stereo unspecified) | 0.873% | – |
| COC(=O)C1(C)CC1(c1ccccc1)c1ccccc1 (stereo unspecified) | -29.8% | – |
| O=C1COc2ccc(S(=O)(=O)NCCc3ccc(Cl)cc3)cc2N1 | -22.5% | – |
| Oc1ccc(CNc2ccccc2O)cc1 | – | 25.9 µM (active) |
| CCOn1c(SC(C)C)nc2ccccc2c1=O | -7.27% | – |
| O=C(COC(=O)c1ccccn1)Nc1cccc2ccccc12 | 1.49% | – |
| Cc1cc(C)nc(/N=C2\NC(=O)CC(C(=O)O)N2c2ccc(Cl)cc2Cl)n1 (stereo unspecified) | -8.38% | – |
| Cc1noc(C)c1S(=O)(=O)N(C)Cc1ccccc1 | -6.12% | – |
| O=C(NCC1(N2CCCCC2)CCCCC1)c1ccc(NS(=O)(=O)c2ccc(F)cc2)cc1 | -29.5% | – |
| Cc1ccc(CN2CCN(/N=C/c3cccnc3)CC2)c(C)c1 | 5.42% | – |
| COc1ccc(N2CCN(c3ccc([N+](=O)[O-])cc3Cl)CC2)cc1 | -8.72% | – |
| COc1ccccc1-n1ccnc(SCC(=O)NC2CCCCC2)c1=O | -22.8% | – |

| SMILES | activity change, negative = growth inhibition | Potency |
| --- | --- | --- |
| N#Cc1c(-c2ccccc2)c(-c2ccccc2)n[nH]c1=O | -27.2% | – |
| CN(C)C1CN(Cc2cn(Cc3ccccc3)nn2)S(=O)(=O)C1 (stereo unspecified) | -11.9% | – |
| COc1cc(NS(=O)(=O)c2ccc(N/C=C(\C=O)c3nc4cc(Cl)ccc4o3)cc2)nc(OC)n1 | -24.7% | – |
| COc1cccc(NC(=O)C2CCCN(c3ncnc4c3nc3n4CCCCC3)C2)c1 (stereo unspecified) | – | 20.6 µM (active) |
| COc1cccc(CN(C)CC(=O)NCc2ccccc2Cl)c1OC | -23.4% | – |
| CN(C(=O)c1ccccc1)c1nccnc1C#N | 19.1% | – |
| COCC(C)n1c(SCc2ccc(C(=O)OC)o2)nc2ccccc2c1=O (stereo unspecified) | – | 7.31 µM (active) |
| COc1ccccc1-n1cnc2cc(C(=O)NCC3CCCO3)ccc21 (stereo unspecified) | -18% | – |
| COc1cc(C)c(CN2CCc3nnc(C(C)NC(=O)c4cccnc4)n3CC2)cc1C (stereo unspecified) | -20.5% | – |
| O=S(=O)(c1ccc(NC(=S)NN=C(C2CC2)C2CC2)cc1)N1CCOCC1 | -15.8% | – |
| O=C(NCCCO)C(=O)Nc1c2c(nn1-c1ccc(F)cc1)CSC2 | -6.22% | – |
| COc1cc(OC)cc(C(=O)NC2CCN(C(=O)N3c4ccccc4Sc4ccccc43)CC2)c1 | – | 29.1 µM (active) |
| CS(=O)(=O)c1ccc(Cl)c(NC(=O)COC(=O)c2cccc(S(=O)(=O)N3CCCC3)c2)c1 | -20.5% | – |
| O=C(Nc1c2c(nn1-c1cccc(Cl)c1)CS(=O)(=O)C2)c1cccs1 | 4.51% | – |
| N=c1n(CCc2ccccc2)c2ccccc2n1Cc1ccccc1F | – | 7.31 µM (active) |
| C=CCNC(=S)NNc1ncnc2sc3c(c12)CC(C)(C)OC3 | – | 4.61 µM (active) |
| COc1c(O)ccc2c1CN1CCc3cc4c(cc3C1C2)OCO4 (stereo unspecified) | – | 14.6 µM (active) |
| CC(=O)N(OCc1ccc(OC(C)C)c(Cl)c1)C(C)=O | 2.14% | – |
| COc1ccc(Cl)cc1C=CC=Nc1ccc(S(N)(=O)=O)cc1 | – | 18.4 µM (active) |
| O=CNc1cc(-c2ccc(C(=O)N3CCOCC3)cc2)cn2c(-c3ccc(F)cc3)cnc12 | – | 20.6 µM (active) |
| Cc1ccccc1NC(=O)C1CCN(C(=O)NC2CCCCC2)CC1 | 17.2% | – |
| CC1(C)C=Cc2c(ccc3c2OC[C@@H](c2ccc(O)cc2O)C3)O1 | – | 25.9 µM (active) |
| CN[C@@H]1[C@@H](O)[C@@H](O[C@@H]2[C@H](O)[C@H](O[C@H]3OC(CN)=CC[C@H]3N)[C@@H](N)C[C@H]2N)OCC1(C)O (stereo partly specified) | 0.521% | – |
| CC(Sc1nnc(-c2ccccc2F)n1C1CC1)C(N)=O (stereo unspecified) | 0.143% | – |
| CCCCCNC(=O)C1c2ccccc2Oc2ccccc21 | -6.61% | – |
| O=C(CCC1CCCN(Cc2ccc(O)c(Cl)c2)C1)NCc1ccccc1F (stereo unspecified) | -19% | – |

| SMILES | activity change, negative = growth inhibition | Potency |
| --- | --- | --- |
| COc1cc(C(=O)OCC(=O)N(CC(C)C)C2CCS(=O)(=O)C2)ccc1OCC(C)C (stereo unspecified) | -4.05% | – |
| CN(C)CCN(C(=O)CN1C(=O)c2ccccc2C1=O)c1nc2cc3c(cc2s1)OCCO3 | -10.4% | – |
| CCN(CC)CCCNC(=S)N(CCO)Cc1cc2cc3c(cc2[nH]c1=O)OCO3 | -8.99% | – |
| OC(COc1ccccc1)Cn1cc(Br)cn1 (stereo unspecified) | 5.11% | – |
| O=C(CCn1c(SCC(=O)c2ccccc2)nc2ccccc2c1=O)NCc1ccc(F)cc1 | -4.07% | – |
| C/C(CC(=O)NC(C)(C)C)=N\NC(=O)c1ccco1 | 5.55% | – |
| Cn1c(C(=O)N2CCC(C(=O)N3CCN(c4ccccc4)CC3)CC2)cc2sccc21 | – | 13 µM (active) |
| CCCNC(=O)c1cc(C2CCCN(C(=O)c3ccc4c(c3)CCO4)C2)on1 (stereo unspecified) | 5.21% | – |
| COc1ccc(CNC(=O)CCn2cccc2)cc1 | -2.52% | – |
| COc1ccc(-c2cc(C(=O)NCCCN3CCCC3=O)c3ccccc3n2)cc1OC | -21.6% | – |
| COc1ccc(-c2cc(=O)oc3cc(OCC(=O)N(C)C4CCS(=O)(=O)C4)ccc23)cc1 (stereo unspecified) | -10.4% | – |
| CCOc1ccc(C(=O)Nc2cc(Cl)ccc2-n2cncn2)cc1OC | 2.16% | – |
| COc1ccc(NC(=O)N2CCCC(C(=O)Nc3ccccc3OC)C2)cc1 (stereo unspecified) | -0.903% | – |
| COc1ccc(CCNC(=O)CN2CCC(n3nnc4cc(F)ccc43)CC2)cc1OC | 1.72% | – |
| CC(=O)c1cccc(NC(=O)COc2ccc(S(=O)(=O)N3CCOCC3)cc2)c1 | -18.5% | – |
| Cc1csc(=NC(=O)c2ccccc2)n1CCO | -1.5% | – |
| COc1ccccc1CNS(=O)(=O)c1cc2c3c(c1)CCC(=O)N3CCC2 | -24.7% | – |
| COc1cccc(CN2CCNC(=O)C2CC(=O)N(C)CCc2ccccn2)c1 (stereo unspecified) | 10.9% | – |
| CNc1nc(Nc2ccc(C)c(Cl)c2)nc(N)c1[N+](=O)[O-] | 0.15% | – |
| O=C(NC1CCCCC1)c1ccc(CNc2c(N3CCOCC3)c(=O)c2=O)cc1 | 2.06% | – |
| Cc1cccc(OCCSc2nc3ccc(NC(=O)COc4ccccc4C)cc3s2)c1 | -21.3% | – |
| O=C1NC(Nc2nc3ccccc3s2)(C(F)(F)F)C(=O)N1C1CCCCC1 (stereo unspecified) | – | 25.9 µM (active) |
| CCOc1cc(C2C(C(=O)Nc3ccc(OC)cc3)=C(C)Nc3nc(SC)nn32)ccc1O (stereo unspecified) | -3.13% | – |
